In PubChem BioAssay AID463173 (ICCB-Longwood Screening Facility, Harvard Medical School, 2010):
In all, about 52,000 compounds went through this assay and about 4,300 (8.3%) were called active. The full list was thinned out, with actives kept by preference. A number with no mark means an inactive call. No stated cut-off is given here; in the data, active means survival mostly below about 52% (no sharp cut-off); inactive means mostly above about 56%.

Each compound was assayed on DeltatarO mutant (assay: S. aureus survival, RN4220 and DeltatarO strains – OD600, teichoic acid synthesis inhibitors, primary screen (AID 463173)). Conditions: S. aureus RN4220 wild type/DeltatarO growth, OD600, 18 h, stronger effect = lower value, screened at 18.75 µg/mL (by protocol).
Compound CC(C)NC(=O)N1[C@H](c2cccs2)[C@@H](C)C(=O)[C@@H](C)[C@@H]1c1cccs1 has a survival of 51%.
For CCS(=O)(=O)N1CCc2cc(C(=O)Nc3cc(OC)c(Cl)cc3OC)ccc21, the survival was 43% (active).
For Cc1ccc(Nc2c(-c3cc(Br)ccc3F)nc3cc(C)ccn23)cc1, the survival was 32% (active).
For CCOc1ccc(CCNC(=O)CCn2c(=O)c3cccn3c3ccc(F)cc32)cc1OCC, the survival was 42% (active).
In the case of CC(C)(C)C(=O)N1CCN(c2nc3c(F)cccc3s2)CC1, the survival is reported as 82%.
Work on Cc1cc(C)cc(-n2c(SCC(=O)N3CCCC3)nc3c([nH]c4ccccc43)c2=O)c1 yielded a survival of 89%.
COc1cc(C2c3c(oc4ccc(C)cc4c3=O)C(=O)N2Cc2ccccc2)ccc1O (configuration not stated) gave a survival of 113%.
With Cc1nn(-c2ccc(N3CCCCC3)nn2)c(C)c1CCC(=O)NCc1ccc(Cl)cc1 the survival was 79%.
Work on CCSc1nc2n(n1)C(c1ccc(C(=O)O)cc1)C(C(=O)Nc1ccccc1C)=C(C)N2 (configuration not stated) yielded a survival of 84%.
COc1cc(C(=O)NCCc2sc(-c3ccc(C)cc3)nc2C)cc(OC)c1OC was tested, and the survival was 80%.
In the case of Cc1sc2nc(CN(C(=O)c3cccs3)C3CCCC3)[nH]c(=O)c2c1C, the survival is reported as 80%.
O=C(Nc1nnc(S(=O)(=O)N2CCCc3ccccc32)s1)c1cccc(Cl)c1 was tested, and the survival was 3% (active).
CC(C)Cc1ccc(S(=O)(=O)Nc2cc3c(cc2N2CCOCC2)n(C)c(=O)c(=O)n3C)cc1 showed a survival of 79%.
Cc1ccc(NC(=O)CSc2nc(-c3ccco3)cc(C(F)(F)F)n2)c(C)c1 was tested, and the survival was 63% (active).
O=S(=O)(Nc1cccc(-c2ccc(N3CCOCC3)nn2)c1)c1ccccc1C(F)(F)F showed a survival of 89%.
In the case of COCCOC(=O)c1c(C)oc2c1cc(NS(=O)(=O)c1ccc(Cl)c(C)c1)c1ccccc12, the survival is reported as 44% (active).
Compound CN(C(=O)CSc1nc2ccc(NC(=O)CCc3ccccc3)cc2s1)c1ccccc1 has a survival of 73%.
Compound Cc1cccc(C(=O)NCC(c2cccs2)S(=O)(=O)c2cccs2)c1 (configuration not stated) has a survival of 81%.
With Cc1ccc(CNC(=O)CCc2nc3cccnc3n2Cc2ccccc2)cc1 the survival was 74%.
CC1CN(C(=O)CCC(=O)Nc2cc(F)ccc2F)c2ccccc2S1 (configuration not stated) gave a survival of 51%.
Compound CCC(CC)c1nn2c(=O)cc(COc3ccc(NC(=O)c4ccccc4Cl)cc3)nc2s1 has a survival of 94%.
CC(C)CCNC(=O)C1CCC(Cn2c(=O)c3sccc3n(CC(=O)NC(C)C)c2=O)CC1 (configuration not stated) showed a survival of 95%.
Cc1ccc(CN(Cc2ccco2)C(=O)COc2cc(C)c(Cl)c(C)c2)cc1 was tested, and the survival was 58%.
For COc1cc(OC)c(NC(=O)c2ccc(-n3cnc4cccnc43)cc2)cc1Cl, the survival was 52% (active).
Compound CCOC(=O)c1c(NC(=O)Cn2nnc3ccccc32)sc2c1CCC(C)C2 (configuration not stated) has a survival of 64%.
Work on O=S(=O)(NCC(c1cccs1)S(=O)(=O)c1ccccc1)c1ccc(F)c(C(F)(F)F)c1 (configuration not stated) yielded a survival of 92%.
Work on CCOc1ccccc1NC(=O)c1sc2nc3n(c(=O)c2c1C)CCCCC3 yielded a survival of 45%.
In the case of CCOC(=O)c1c(C)sc(-c2c(-c3cc(C)ccc3C)[nH]c3c2c(=O)[nH]c(=O)n3C)c1O, the survival is reported as 40% (active).
With CSc1ccc(C2c3c(oc4cc(C)cc(C)c4c3=O)C(=O)N2Cc2ccco2)cc1 (configuration not stated) the survival was 57%.
Compound COc1ccc(N2CCN(C(=O)CCc3c(C)nc4cc(-c5ccc(OC)cc5OC)nn4c3C)CC2)cc1 has a survival of 104%.
Work on CCOc1ccc(NC(=O)N2CC=C(c3c[nH]c4ccccc34)CC2)cc1 yielded a survival of 83%.
Work on Cc1cc2nc(-c3ccc(OCc4ccccc4)cc3)cc(C(F)(F)F)n2n1 yielded a survival of 79%.
Cc1cccc(-c2noc(CN(C3CCCCC3)S(=O)(=O)c3ccc(F)cc3)n2)c1 gave a survival of 71%.
Compound Cc1cc(C)nc(NCC(C)c2ccccc2)n1 (configuration not stated) has a survival of 81%.
COc1ccc(Cn2cc(C(=O)c3ccc(F)cc3)c(=O)c3cc4c(cc32)OCCO4)cc1 showed a survival of 66%.
With C/C=N/NC(=O)CSc1nc2ccccc2s1 the survival was 96%.
For CCOC(=O)c1c(C)oc2nc(C)nc(NCc3ccccc3OCC)c12, the survival was 102%.
With COc1cccc2c1Oc1ncccc1N(c1ccc(C(=O)NCc3ccccc3C)s1)C2 the survival was 84%.
Work on Cc1ccc(Oc2nc3c(c(=O)n(Cc4ccccc4)c(=O)n3C)n2C)cc1C yielded a survival of 44%.
CCOC(=O)c1cc(-c2ccc(OC)cc2)n(CCC(=O)NC2CCCCC2)c1C showed a survival of 115%.
Work on CCC(C)NC(=O)Cn1c(=O)cc(-c2ccccc2)c2c(C)nn(C)c21 (configuration not stated) yielded a survival of 70%.
Work on CCOc1ccc(C(=O)Nc2ccc(-c3nc4cc(CC)ccc4o3)cc2)cc1 yielded a survival of 61%.
For COc1cc(OC)cc(-c2nc(-c3cccc(C)c3)no2)c1, the survival was -3% (active).
Compound CC(=O)c1cc2c(cc1N/C(=N/S(=O)(=O)c1ccc(C)cc1)c1ccc(F)cc1)OCO2 has a survival of 83%.
Work on O=S(=O)(NCCc1csc2nc(-c3ccccc3)nn12)c1cccs1 yielded a survival of 72%.
Work on CCN(CC)C(=O)c1sc(NC(C)=O)c(C(=O)OC)c1C yielded a survival of 99%.
CCc1ccc2ncc3c(-c4ccccc4)nn(-c4ccccc4)c3c2c1 was tested, and the survival was 5% (active).
Work on Clc1ccccc1CN1CCN(Cc2ccco2)CC1 yielded a survival of 86%.
In the case of COc1ccc(OC)c(NS(=O)(=O)c2ccc(-c3cc(C)no3)s2)c1, the survival is reported as 88%.
For COCCCn1c(SCC(=O)Nc2ccc(F)cc2)nc2c(sc3ccccc32)c1=O, the survival was 81%.
CCC(=O)Nc1cccc(NC(=O)c2cccs2)c1 showed a survival of 72%.
COc1ccccc1NC(=O)C1CCN(c2cnccn2)CC1 was tested, and the survival was 54% (active).
With Cc1nc2cc(-c3ccccc3)nn2c(C)c1CCC(=O)Nc1ccc(F)cc1F the survival was 61%.
For COc1ccc(OC)c(C2C(C(=O)Nc3ccc(C)cc3C)=C(C)Nc3c(C(=O)Nc4ccc(F)cc4)cnn32)c1 (configuration not stated), the survival was 96%.
COc1ccc2cc3cc(C(=O)N4CCN(c5cccc(C(F)(F)F)c5)CC4)sc3nc2c1 showed a survival of 119%.
Work on CCN(c1ccccc1)c1nnc(NC(=O)Nc2cccc(Br)c2)s1 yielded a survival of 80%.
Work on O=C(Nc1ccccc1F)c1nc(SCc2ccccc2F)ncc1Cl yielded a survival of 73%.
